# Screens from PubChem.
# TNAP act mid DEA: activators of human TNAP at intermediate phosphate acceptor. P05186. purified TNAP, CDP-star luminescence, 100 mM DEA, 30 min; hits give high values; scale: 0 levamisole-inhibited, 1 vehicle-only enzyme. activation factor at 20 µM. 64,000 tested, under 10 active. AID 813;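 active = activation factor of at least 2 at 20 µM, relative to controls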
# PLAP act: activators of human placental alkaline phosphatase. activation fold at 20 µM. actives 1.2% (n = 96,000). P05187. purified PLAP enzyme, luminescent substrate read-out; hits give high values; in the data active = activation fold above about 2
# hDAT+cocaine: changed human dopamine transporter uptake under cocaine IC80; LLC-PK1 hDAT cells, [14C]-dopamine uptake with cocaine IC80; actives deviate in either direction; B-score at 10 µM; actives 1.3% (n = 110,000);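 active = Z score or B-score, a plate-position-corrected score, falls beyond the plate's 99.7% confidence bounds, in either direction; inactive = both scores lie inside the 99.7% bounds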;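 note: scored against the spread of the other compound wells on the same plate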
# D1 mod: allosteric modulators of human D1 dopamine receptor; P21728; B-score at 10 µM; actives 5.9% (n = 58,000); HEK293 D1, CRE-luciferase, dopamine EC30 potentiation; actives deviate in either direction; AID 641;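 active = luminescence count or its row- and column-corrected plate score outside the 99.7% band of the plate's sample wells, on either side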
# HePTP inhibitor: inhibitors of human HePTP phosphatase. inhibition, % at 20 µM. actives 0.64% (n = 110,000). recombinant HePTP phosphatase activity, OD absorbance. P35236. AID 521; in the data active = inhibition above about 50%;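 note: plate controls were vehicle for no effect and reference inhibitor for full effect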
# Target sequence (P35236 whole entry, looked up): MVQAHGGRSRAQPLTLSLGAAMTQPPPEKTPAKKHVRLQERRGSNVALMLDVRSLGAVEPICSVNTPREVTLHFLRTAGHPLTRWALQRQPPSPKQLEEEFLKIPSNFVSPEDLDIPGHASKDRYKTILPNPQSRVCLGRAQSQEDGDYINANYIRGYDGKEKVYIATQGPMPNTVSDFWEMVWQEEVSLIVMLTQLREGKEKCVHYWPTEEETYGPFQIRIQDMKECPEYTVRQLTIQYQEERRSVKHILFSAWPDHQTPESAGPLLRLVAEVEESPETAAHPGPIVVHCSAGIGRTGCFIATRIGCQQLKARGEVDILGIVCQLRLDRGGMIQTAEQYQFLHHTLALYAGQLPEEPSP
# Candida biofilm: kills Candida albicans biofilms. C. albicans biofilm + clotrimazole, Alamar Blue. AID 834. inhibition, % at 6 µM. actives 0.14% (n = 85,000);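 active = inhibition above 20%; inactive = inhibition below 20%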;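 note: preformed 24 hr biofilms exposed to compound for 48 hr; 0% = biofilm without compound and 100% = blank killed by clotrimazole plus chlorhexidine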
# * = called active by the depositor; / = no result shown. Only a selection was taken, and hits are over-represented in it overall.
SMILES,TNAP act mid DEA,PLAP act,hDAT+cocaine,D1 mod,HePTP inhibitor,Candida biofilm
CC1Cc2ccccc2N1C(=O)CSCC(=O)O (stereo not drawn),0.9,0.9,0.64*,-0.28,-1,1
C=CCOc1ccc(C(=O)NC(C)C2COc3ccccc3O2)cc1 (stereo not drawn),/,/,/,/,-7,/
CCOC(=O)/C=C1\NC(C)(C)Cc2cc(OC)c(OC)cc21,/,1,0.74,/,1,6
CC(C)C(=O)Nc1cccc(-c2cnc3ccccc3n2)c1,/,0.8,2.7*,/,/,11
COc1cccc(CN2CCN(C(=O)c3ccccc3OC)CC2)c1,/,/,/,/,-2,/
Cc1ccc(C)n1-c1ccc(SCC(=O)O)cc1,/,/,/,/,103*,/
COC(=O)CN(C#N)c1nc(NC(C)C)nc(NC(C)C)n1,/,/,/,/,8,/
COc1ccccc1NC(=O)N1CCC(c2nc3cc(C)c(C)cc3[nH]2)CC1,/,/,-0.062,/,/,3
CCOC(=O)c1[nH]c(C)c(C(=O)N/N=C/c2ccc(-c3ccc(Cl)cc3)o2)c1C,/,/,/,/,-13,/
CCCCOc1ccc(C(=O)N2CCCC2)cc1,/,1,0.44,/,/,2
Cc1cc(C)n(-c2cc(N/N=C/c3cccc(Cl)c3)nc(C)n2)n1,/,/,/,/,4,/
CC1=C(C(=O)OCc2ccccc2)C(c2ccccc2Cl)CC(=O)N1 (stereo not drawn),/,/,/,/,6,/
CN(CC(=O)NCc1cccs1)S(=O)(=O)c1cccc2nsnc12,1,1,-9.1*,-0.82,5,3
N#CC1(C(=O)Nc2ccc(C(=O)O)cc2)CC2c3ccccc3C1c1ccccc12 (stereo not drawn),/,/,/,/,1,/
CC(C)c1nnc(NC(=O)c2ccccc2)s1,/,/,/,/,7,/
CCOc1cc(N2CCOCC2)c(OCC)cc1NC(=O)Cc1ccc(OC)c(OC)c1,0.9,1.4,/,2.2,4,0
C/C=C/C=[N+](\[O-])C(C)/C(=N/O)c1ccc(F)cc1 (stereo not drawn),1,1.2,-0.0047,-5.7*,-2,11
N/C(CSc1nnc2c(n1)[nH]c1ccccc12)=N\O,/,/,/,/,5,/
COc1cc(C2/C(=C(/O)c3ccc(F)cc3)C(=O)C(=O)N2CCCC(=O)O)ccc1O (stereo not drawn),1,1,0.0044,-3.9*,-8,6
Cc1cc(OCC(=O)Nc2cccc(Cl)c2)cc(C)c1Cl,/,/,/,/,1,/
CCCCCCCCCOC(=O)C(CC(=O)O)N1CCOCC1 (stereo not drawn),/,2*,-1.6,/,/,2
CCc1nn2cc(-c3ccccc3)nc2s1,0.9,0.8,-0.54,-8.3*,8,-7
CCCCn1c(CN2CCN(c3ccc(F)cc3)CC2)nc2c1c(=O)n(C)c(=O)n2C,0.8,1.3,0.24,-2.6*,7,0
CC1CCCCC1NS(=O)(=O)c1ccc(-n2cnnn2)cc1 (stereo not drawn),1,1,0.042,-2.5*,-5,7
CCOC(=O)c1ccc(N2C(=O)CC(N3CCN(C(=O)c4ccco4)CC3)C2=O)cc1 (stereo not drawn),1,1.1,2.6*,-0.42,-2,-4
SMILES,TNAP act mid DEA,PLAP act,hDAT+cocaine,D1 mod,HePTP inhibitor,Candida biofilm
CCn1cnc2c1c(=O)n(CC(=O)Nc1cc(C)on1)c(=O)n2Cc1ccccc1,0.9,1.6,0.73,0.81,8,7
Cc1nc(N)sc1-c1csc(Nc2ccccn2)n1,0.9,1.6,4.6*,-6*,-5,5
Cc1ccc(C=C2C(=O)N(C)C(=O)N(C)C2=O)cc1,/,/,/,/,3,/
COCC(C)NCc1ccc(OC)cc1 (stereo not drawn),/,/,/,/,-12,/
CCOc1cc(C=C2C(=O)NC(=O)NC2=O)ccc1OCc1c(C)no[n+]1[O-],/,/,/,/,5,/
N#Cc1c(-c2cccc(Br)c2)cc(C2CC2)nc1N,/,/,/,/,8,/
COc1cc(OC)cc(-c2cc3nc4c(c(N5CCN(c6cnccn6)CC5)n3n2)CCCC4)c1,0.9,/,/,-3.3*,7,12
CCCCCC(=O)N1c2ccccc2NC2=C(C(=O)CC(c3ccc(OC)cc3)C2)C1c1ccco1 (stereo not drawn),/,/,/,/,-2,/
CCCSc1nc2c(cnn2-c2ccc(F)cc2)c(=O)[nH]1,0.9,1.1,-1.1,/,-4,/
CC(C)C1N=C2c3ccccc3N=C(SCc3cc(=O)n4cc(Cl)ccc4n3)N2C1=O (stereo not drawn),0.9,1.3,-7.1*,3.2,-1,3
CCCCOC(=O)c1[nH]c2c(c1C)C(=O)CC(c1cc(OC)c(OC)c(OC)c1)C2 (stereo not drawn),0.9,1.2,1.2,-3.4*,13,7
O=C(Cc1ccccc1)Nc1ccccc1N1CCOCC1,/,1.1,0.26,/,/,5
Cc1[nH]n(-c2ccccc2)c(=O)c1/C=N/c1ccccn1,0.9,2.1*,0.26,-0.72,-1,3
c1ccc(-c2noc(-c3ccc4c(c3)OCO4)n2)nc1,1,0.9,0.32,-8.3*,0,1
Cc1ccc(NC(=O)c2cccc(OCc3ccccc3)c2)c([N+](=O)[O-])c1,/,/,/,/,-2,/
CCn1c2ccccc2c2nnc(SCC(=O)NCCOC)nc21,0.9,0.8,-0.13,0.98,1,5
CC(C)(C)CN1C(N)=NC[C@@H]1Cc1ccc(O)cc1,/,/,-3.8*,/,/,/
Nc1nncn1C(=O)c1cccs1,0.9,1,2.8*,-0.28,4,9
CCc1nc(SCc2cc(Cl)ccc2OC)n[nH]1,1,2.2*,-1.3,0.079,4,8
C/C(=N\NC(=O)COc1ccc(Cl)cc1Cl)c1cccc([N+](=O)[O-])c1,/,/,/,/,49,/
COc1cc(/C=N\NC(=O)c2ccc(Br)cc2)cc(I)c1O,/,/,/,/,-9,/
CCOC(=O)CCCNC(=O)COC(=O)c1ccc(O)cc1,/,1.1,2.5*,/,/,/
COc1ccc(S(=O)(=O)N(CC(=O)N[C@@H]2C[C@H]3CC[C@@H]2C3)c2ccc(C)cc2)cc1OC,/,/,/,/,3,/
Cc1nnc2c3ccccc3c(-c3ccccc3)nn12,0.9,/,1.4,15*,9,6
COc1ccccc1N1CCN(C(=O)CCNS(=O)(=O)c2ccc(Br)s2)CC1,1,1.2,-3.9*,-0.52,2,7
SMILES,TNAP act mid DEA,PLAP act,hDAT+cocaine,D1 mod,HePTP inhibitor,Candida biofilm
O=c1c2ccccc2n(Cc2cccc(C(F)(F)F)c2)c2ccccc12,/,/,/,/,-1,/
Cn1nc(-c2ccc(N3CCOCC3)c(NC(=O)COc3ccccc3)c2)c2ccccc2c1=O,1,/,/,-0.84,-6,2
COc1cccc(C(=O)/C=C/Nc2cc(C)ccc2O)c1,1,2.9*,-0.76,-0.77,6,-2
CCN1CCN(Cc2ccc(NC(=O)Nc3ccccc3Cl)cc2)CC1,0.9,1,0.041,-3.3*,-3,10
O=C(c1cccc(N2C(=O)C3CC=CCC3C2=O)c1)N1CCCCCC1 (stereo not drawn),0.9,/,-8.8*,0.2,3,0
O=C(NC(NC(=O)c1ccco1)c1ccc(Br)cc1)c1ccco1,/,/,/,/,104*,/
Cn1c(=O)oc2cc(S(=O)(=O)N3CCCC(C(=O)NCCN4CCOCC4)C3)ccc21 (stereo not drawn),1,1.1,0.008,-1.2,-8,-3
COc1ccc(C2(O)CCN(CCCCOc3ccccc3)CC2)cc1,1,2.1*,0.68,-1.9,5,7
